Experimental data from PubChem BioAssay AID772 (SRMLSC, 2007).
Out of some 3,300 compounds screened, about 20 (0.6%) were called active.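 Rule for the calls: active = growth inhibition above 90%, meaning viable cell count cut by more than 90% versus vehicle controls; inactive = growth inhibition below 90%.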 What follows is part of a selection rich in actives, with near analogues and random picks from the rest.

Test: HT29 colon tumor cell growth inhibition, primary screen, imaging, high content imaging, 72 h, CellTiter-Glo (AID 772);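 for condensed nuclei: condensed means nuclear area below control median minus 1.5 SD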
Conditions: HCS imaging cell count, at 10 µM, stronger effect = higher value; for condensed nuclei: measured here: percent cells with condensed nuclei
[1] = measured here: ATP CellTiter-Glo viability

SMILES | growth inhibition | growth inhibition [1] [%] | condensed nuclei [%]
CCCCOCCCn1c(N)c(C(=O)OCCOC)c2nc3ccccc3nc21 | 95.3% (active) | 57.5 | 17.2
Clc1ccc(CSC(Cn2ccnc2)c2ccc(Cl)cc2Cl)cc1 (stereo not given) | 57.5% (inactive) | 71.7 | 13.6
CCCCOCCCn1c(N)c(C(=O)OC(C)COC)c2nc3ccccc3nc21 (stereo not given) | 91.4% (active) | 77.2 | 11
CCCCn1c(O)c(C=NCCN2CCCCC2)c(=O)[nH]c1=O | 4.76% (inactive) | -24.2 | 0.91
COCC(C)OC(=O)c1c(N)n(Cc2ccco2)c2nc3ccccc3nc12 (stereo not given) | 44.2% (inactive) | 19.7 | 1.26
COc1ccc(C2SCC(=O)Nc3c2c(=O)[nH]n3C2CCCCC2)cc1 (stereo not given) | 1.43% (inactive) | -9.94 | 12.4
CC(C)(C)OC(=O)c1c(N)n(Cc2ccco2)c2nc3ccccc3nc12 | 44.5% (inactive) | 20.9 | 4.1
COCCOC(=O)c1c(N)n(Cc2ccco2)c2nc3ccccc3nc12 | -33.9% (inactive) | -49.5 | 3.83
CC(C)OC(=O)c1c(N)n(Cc2ccco2)c2nc3ccccc3nc12 | 31.4% (inactive) | -17.3 | 3.52
CCN(CC)CCCNC(=O)c1c(O)c2ccccc2n(Cc2ccccc2)c1=O | 84.5% (inactive) | 95.7 | 16
